# Screen size: about 370,000 compounds; about 3,800 (1%) were called active. This excerpt belongs to a sample that is enriched for actives. Values without a mark were called inactive. Rule as the data show it: active = activation above about 7.8%; inactive = the rest.
# Assay: SMARCA2 (BRM) function activators, primary screen, cell-based, luminescence, high throughput (AID 652017);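 also: 0% = vehicle wells and 100% = reference activator wells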
# Settings: MG213 cells, MMTV-luciferase reporter, dexamethasone, overnight; at 9.1 µM; hits give high values
row,SMILES,activation
1,C=CCOC/C=C/C#CCN(CC=C)Cc1ccc(OC)cc1OC,7.87% (active)
2,C#CCCN([C@H](C(=O)OC)C(C)C)S(=O)(=O)c1ccc(F)cc1Br,0.37%
3,O=C(O)c1ccccc1-c1ccccc1C(=O)NCCc1ccccc1,1.35%
4,O=S(=O)(Cc1nnnn1-c1ccccc1)c1ccccc1,3.47%
5,Cc1nc2ccc(NC(=S)N3CCC(C)CC3)cc2nc1C,7.91% (active)
6,COc1ccc(S(=O)(=O)NC(C)C(=O)NCc2ccncc2)cc1Cl (stereo not given),-1.23%
7,CC(OC(=O)c1cc2ccccc2o1)C(=O)Nc1ccc(N2CCOCC2)cc1 (stereo not given),-1.72%
8,Cc1nn(C(C)(C)C)c(OC(=O)CC(C)C)c1S(=O)(=O)c1ccccc1,-0.75%
9,CCN(CC)CCNC(=O)c1sc2ncn(CC(=O)Nc3ccc(C)c(Cl)c3)c(=O)c2c1C,7.84% (active)
10,COc1ccccc1OCC(=O)OCc1cc(-c2ccco2)on1,1.73%
11,O=C(Cc1ccc(Br)cc1)NCCN1CCOCC1,5.26%
12,CC(C)NC(=O)C(=O)NCCN1CCN(S(=O)(=O)c2ccc(Cl)cc2)CC1,-1.85%
13,CC(OC(=O)c1cccnc1Cl)C(=O)NC1CCCCC1 (stereo not given),-0.77%
14,C=CCn1c(SCC(=O)/C(C#N)=C(\C)N)nc2sc(C)c(C)c2c1=O,-1.26%
15,Cc1ccccc1-n1cc(CNC(=O)CC2C(=O)NCCN2C/C=C/c2ccccc2)cn1 (stereo not given),-1.02%
16,Cn1c(SCC(=O)c2ccccc2)ncc(C(=O)Nc2ccc(F)cc2)c1=O,-2.22%
17,COc1ccc(C(=O)Nc2ccnn2C2CCN(Cc3ccncc3)CC2)cc1,-1.75%
18,CCc1nn(-c2cc(Oc3cccc4ccccc34)nc(-c3ccccc3)n2)c(N)c1C#N,0.3%
19,CCCCCCNS(=O)(=O)c1ccccc1Br,-0.14%
20,CCC(c1ccc(NC(=O)OC(C)(C)C)cc1)c1cc(OC)cc(OC)c1 (stereo not given),-2.7%
21,O=C(CC1CCCCC1)NCc1ccccc1,2.93%
22,Cc1cc(C)n2nc(C(=O)NC(C)(C)C)nc2n1,1.51%
23,O=S1(=O)c2c(cccc2N2CC[C@H](O)C2)O[C@@H]2CCN1C2,-1.6%

row,SMILES,activation
1,Cc1[nH]n(C)c(=O)c1C(=O)c1c(-c2c(Cl)cccc2Cl)noc1C,-2.74%
2,CCOC(=O)N1CCN(C(=O)C[C@@H]2C(=O)N(CCc3ccc(Cl)cc3)C3=CCCC[C@]32C(=O)OCC)CC1,-1.86%
3,Cn1cccc1/C=N/NC(=O)c1ccc(OC(F)(F)C(F)F)cc1,8.72% (active)
4,Cc1ccc(NC(=O)c2cc3ccccc3o2)cc1,8.36% (active)
5,CCOC(=O)c1ccccc1NC(=O)c1c(N)n(C)c(=O)[nH]c1=O,-0.83%
6,CCCCNC(=O)C[C@@H]1C(=O)N(CCc2ccc(Cl)cc2)C2=CCCC[C@]21C(=O)OCC,-0.47%
7,COc1ccc(-c2ccc3nnc(SCC(=O)Nc4ccc(NC(C)=O)cc4)n3n2)cc1,-0.74%
8,CCC(C)N(C)C1CCN(C(=S)Nc2ccc(OC)cc2)CC1 (stereo not given),8.91% (active)
9,Cc1cc(NC(=O)[C@H](C)NC(=O)c2ccco2)ccc1Br,-1.37%
10,COc1ccccc1CN(C)C(=O)c1cc2ccccc2o1,-0.29%
11,COc1ccc(CN2CCOC2=O)cc1OC,-2.13%
12,COCC(=O)Nc1c(I)c(C(=O)NCC(O)CO)c(I)c(C(=O)N(C)CC(O)CO)c1I (stereo not given),-1.43%
13,O=C(Cn1ncc(N2CCCC2)c(Br)c1=O)c1ccc(Cl)cc1,9.66% (active)
14,CCC(=O)Nc1ccc2c(c1)C(=O)N(C)[C@H]1CC[C@H](CC(=O)NCCOC)O[C@@H]1CO2,-1.86%
15,N[C@@H](Cc1ccccc1)C(=O)N1CCC[C@@H]1C(=O)N1CCC2CCN(S(=O)(=O)c3ccccc3)CC21 (stereo not given in full),-1.95%
16,Cc1cc(Br)cn2c(Cc3ccccc3C(F)(F)F)c(-c3ccc(Cl)cc3)nc12,3.06%
17,C=CC[C@]12C[C@@]3(O[C@H](c4ccc(C(F)(F)F)cc4)N=C3C[C@H](c3ccc(OC)cc3)[C@H]1C)N(C1CCN(Cc3ccccc3)CC1)C2=O,-1.14%
18,COc1ccc(C(=O)NCC[N+](C)(C)C)cc1,-4.72%
19,C=CCN1C(=O)[C@@H](CC(=O)N2CCN(C(=O)OCC)CC2)[C@]2(C(=O)OCC)CCCCC/C=C/12,0.06%
20,Cc1ccccc1CN1CCCCC(NC(=O)Nc2ccccc2F)C1=O (stereo not given),-2.59%
21,Cc1ccc(NC(=O)C(=O)NCc2ccco2)c(C)c1,9.32% (active)
22,Nn1c(SCC(=O)Nc2cccc3ccccc23)nnc1-c1cc(-c2ccc(F)cc2)n[nH]1,-3.63%

# Source: PubChem BioAssay AID652017 (The Scripps Research Institute Molecular Screening Center, 2013)
